Source: PubChem
This is a sample that favours compounds with a hit; in the whole collection about 3.1% have one here.
Bead autofluor = counter-screen for toxin protease inhibitors: compound fluorescence. AID 624483. 3.1% of 360,000 active. fluorescence intensity (no concentration beside the values). compound autofluorescence counterscreen, microsphere flow cytometry; stronger effect = higher value; in the data active means fluorescence intensity above about 16000; inconclusive means no clear call, values can overlap the other calls
BoNT A protease = inhibitors of Botulinum neurotoxin A light chain protease; multiplex microsphere protease substrate cleavage, flow cytometry; inhibition, % at 10 µM; 0.17% of 360,000 active; AID 588499; further: plate controls were buffer without enzyme for full effect and enzyme alone for no effect
PriA SSB inh = K. pneumoniae PriA-SSBct interaction inhibition; AID 1272365; AlphaScreen SSBct-PriA binding, biotinylated peptide; 0.6% of 430,000 active; inhibition, % at 33 µM; in the data active means inhibition mostly above about 37%, no sharp cut-off; inactive means mostly below about 20%;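 further: plate controls were negative control peptide for no effect and reference peptide for full effect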
Anthrax LF prot = anthrax lethal factor protease inhibition; AID 588501; multiplex microsphere protease cleavage assay, LF; inhibition, % at 10 µM; 0.12% of 360,000 active; P15917; further: plate controls were buffer without enzyme for full effect and enzyme alone for no effect
Target sequence (P15917 whole entry, looked up): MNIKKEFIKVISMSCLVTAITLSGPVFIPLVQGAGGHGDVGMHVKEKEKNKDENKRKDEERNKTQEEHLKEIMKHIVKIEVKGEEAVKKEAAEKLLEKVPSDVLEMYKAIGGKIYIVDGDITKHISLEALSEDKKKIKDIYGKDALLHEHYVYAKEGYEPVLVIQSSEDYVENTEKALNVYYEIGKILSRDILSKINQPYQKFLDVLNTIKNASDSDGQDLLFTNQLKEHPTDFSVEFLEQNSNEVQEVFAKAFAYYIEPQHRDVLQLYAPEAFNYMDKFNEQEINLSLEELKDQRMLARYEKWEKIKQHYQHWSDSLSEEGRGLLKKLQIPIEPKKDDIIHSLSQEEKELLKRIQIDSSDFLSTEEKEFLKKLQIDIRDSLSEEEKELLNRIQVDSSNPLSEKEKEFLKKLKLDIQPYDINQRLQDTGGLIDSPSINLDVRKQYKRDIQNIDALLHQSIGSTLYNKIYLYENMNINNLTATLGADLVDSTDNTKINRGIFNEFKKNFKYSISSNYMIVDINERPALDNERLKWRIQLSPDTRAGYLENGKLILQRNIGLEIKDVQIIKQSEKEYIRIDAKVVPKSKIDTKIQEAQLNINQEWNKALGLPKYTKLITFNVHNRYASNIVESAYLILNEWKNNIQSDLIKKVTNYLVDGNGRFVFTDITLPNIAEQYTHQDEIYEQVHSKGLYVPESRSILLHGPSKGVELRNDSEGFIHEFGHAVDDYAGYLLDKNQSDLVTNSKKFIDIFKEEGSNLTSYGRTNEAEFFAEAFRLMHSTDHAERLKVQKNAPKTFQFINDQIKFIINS
BoNT F protease = blocks Botulinum neurotoxin F light chain protease | Multiplex microsphere protease cleavage assay, flow cytometry | inhibition, % at 10 µM | 0.22% of 360,000 active; in the data active means inhibition above about 35%, passing the limit was not always enough; inconclusive means no clear call, values can overlap the other calls; further: plate controls were buffer without enzyme for full effect and enzyme alone for no effect
Active calls of the source: *; ? = inconclusive; · = no result given. Unless noted, no stated cut-off is given here; in the data, active means inhibition above about 30%; inconclusive means no clear call, values can overlap the other calls; inactive means below that.

SMILES	Bead autofluor	BoNT A protease	PriA SSB inh	Anthrax LF prot	BoNT F protease
CC(C)N1CCC(CNS(=O)(=O)Cc2ccc(Cl)cc2)CC1	·	·	7	·	·
O=C(NNC(=O)c1ccccc1Br)c1ccc(SCC2CCCO2)c([N+](=O)[O-])c1 (configuration not stated)	21390*	4	10	-1	6
Clc1ccc(Sc2oc(/C=N/n3cnnc3)cc2Br)cc1	19698*	2	·	1	3
CCCN1CCc2c(sc(NC(=S)NC(=O)c3ccccc3)c2C#N)C1	2843	58*	26	-65	-105
Clc1cccc(CSc2nccn2-c2ccccc2)c1	2069	-1	53*	-6	13
C[C@@H](C(=O)NCc1ccc2c(c1)OCO2)n1nnc2ccccc2c1=O	·	·	-3	·	·
CCOC(=O)N1CCC(NC(=O)CCc2c(C)nc3c(c(C)nn3C(C)(C)C)c2C)CC1	21418*	4	-6	1	4
CCNc1nc(NCC)n2c(SCC(=O)Nc3cc(C)ccc3OC)nnc2n1	·	·	-2	·	·
CCOc1ccc(CC(=O)Nc2nc3ccc4sc(C)nc4c3s2)cc1	·	·	10	·	·
CC1=C(C#N)C(c2ccccc2)C2=C(N1)c1ccccc1C2=O (configuration not stated)	2586	0	-4	-4	-7
COc1ccc(NC(=O)CSc2nc3c(c(-c4ccc(OC)cc4)c2C#N)C(=O)CC(C)(C)C3)cc1	·	·	3	·	·
COc1ccccc1CNC(=O)[C@@H]1CCCN1C(=O)C1CCN(S(=O)(=O)c2ccc(C)cc2)CC1	9144	-1	4	-2	2
Fc1ccc(N2CCN(c3ccc4c(C(F)(F)F)cc(C(F)(F)F)nc4n3)CC2)cc1	21176*	4	-13	-4	4
C=CCN1c2ccccc2[C@]23C[C@@H](C(=O)OC)N(C(=O)c4ccc(Br)cc4)C2=NC(C(=O)OC)=C(C(=O)OC)[C@@H]13	·	·	3	·	·
Brc1cccc(-c2nnn3c2nc(NCCc2c[nH]c4ccccc24)c2ccccc23)c1	·	·	-7	·	·
O=[N+]([O-])c1ccc(Nc2ccccc2O)c2nonc12	4052	3	41*	6	?
CCCC(NS(=O)(=O)c1ccc(Br)cc1)C(=O)O (configuration not stated)	25446*	-4	-4	4	-9
COc1ccc(-c2n[nH]c(C)c2-c2cnn(-c3ccccc3)c2)c(O)c1	19850*	?	16	0	0
CC1CN/C(=C\C(=O)c2ccc(Cl)cc2)C(=O)N1 (configuration not stated)	24766*	?	·	-5	-9
CC1(C)CC(=O)C2=C(C1)NCN(Cc1ccccc1)C2	16534*	0	·	-13	-1
Cc1cccc(-c2sc(Nc3ccccc3)n[n+]2-c2ccc(F)cc2)c1	3799	1	2	4	-24
CCOc1ccc(OCC)c(NC(=O)CSc2nc3c(c(=O)n(C)c(=O)n3C)n2CC)c1	19457*	0	-27	-2	-1
CC1Cc2ccccc2N1C(=O)Cc1cccs1 (configuration not stated)	17722*	-7	-21	-3	-8
Cc1cc(C)cc(N=c2c([N+](=O)[O-])nn(-c3ccc(Cl)cc3)n2O)c1	3337	0	51*	-9	0
CCOC(=O)/C(C(N)=NCCCO)=C(/O)c1ccccc1	7115	1	·	1	-5
SMILES	Bead autofluor	BoNT A protease	PriA SSB inh	Anthrax LF prot	BoNT F protease
Cc1ccc(-c2nc3c(c(=O)c4ccccc4n3C)c(=O)n2-c2ccc(F)cc2)cc1	5145	?	5	-3	?
CC1Cc2ccccc2N1C(=O)Cn1c(=O)cc(O)c2ccccc21 (configuration not stated)	24078*	?	-4	-4	-9
Cc1ccc(C(C(=O)NC2CCCCC2)N(C(=O)c2csnn2)C2CCCC2)o1 (configuration not stated)	22165*	1	-6	-3	0
CCCOc1ccc(/C=C/C(=O)Nc2cc(OC)c(Cl)cc2OC)cc1	·	·	-2	·	·
CCOC(=O)C1CCCN(C(=O)c2cc3c(C)nc4ccccc4c3o2)C1 (configuration not stated)	22194*	0	17	1	3
CCCC(=O)Nc1cccc(NC(=O)c2ccc(C)c([N+](=O)[O-])c2)c1	23307*	?	-2	-1	0
O=C(c1ccc2c(c1)C(=O)N(Cc1ccco1)C2=O)N1CCOCC1	23883*	-5	-13	-1	-5
O=C1N(Cc2cccc(Cl)c2)C[C@@H]2C[C@@H](c3cccc4ncccc34)N3CCC[C@@]123	4913	-1	7	-2	-6
COc1ccccc1OCC(=O)N1CCCSCC1CN(C)C (configuration not stated)	·	·	-24	·	·
COc1ccc(Cl)cc1S(=O)(=O)NC[C@](C)(O)c1cc2ccccc2o1	·	·	-20	·	·
